According to PubChem BioAssay (NCATS):
Results filed as inconclusive are left out. Calls of active or inactive are those of the source. Calls come from the whole dose curve; as a rule, active = well fitted curve in the direction sought with a large enough effect; inconclusive = small, poorly fitted or top-dose-only effect, or another doubt; inactive = no such curve, though single readings can be large; an effect the other way counts as inactive or inconclusive.

Tests used:
HACAT = assay: qHTS assay to identify novel small-molecules to repurpose for Merkel cell carcinoma treatment (AID 1296009); conditions: MCC and control cell lines, CellTiter-Glo viability, 72 h; at 44.8 µM (top of the series) unless noted; note: nearly all actives have a fitted effect of over 60% in size
Outline: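 qHTS format: cells treated with library compounds in DMSO across 8 (NPC) or 11 (MIPE) concentrations. Readout after 72 hr at 37 degree celsius was CellTiter-Glo luminescence.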

C33A = assay: Primary qHTS to identify gynecologic anti-cancer compounds using libraries of approved drugs and bioactive compounds (AID 1345084); conditions: Gynecologic cancer cell panel viability, ATPlite luminescence, 48 h; series mostly up to 57.5 µM; note: % is set by controls: 0 for no effect and ±100 for the full control effect; nearly all actives have a fitted effect of over 55% in size
Outline: (§1)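 Five-concentration response, 48 h; readout is ATP-driven luciferase luminescence.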

CAOV3 = assay: as above; conditions: Gynecologic cancer cell panel viability, ATPlite luminescence, 48 h; series mostly up to 57.5 µM
Outline: as §1

CASKI = assay: as above; conditions: Gynecologic cancer cell panel viability, ATPlite luminescence, 48 h; series mostly up to 57.5 µM
Outline: as §1

Es-2 = assay: as above; conditions: Gynecologic cancer cell panel viability, ATPlite luminescence, 48 h; series mostly up to 57.5 µM
Outline: as §1

HeLa = assay: as above; conditions: Gynecologic cancer cell panel viability, ATPlite luminescence, 48 h; series mostly up to 57.5 µM
Outline: as §1

Hek293T = assay: as above; conditions: Gynecologic cancer cell panel viability, ATPlite luminescence, 48 h, control line for the selectivity index; series mostly up to 57.5 µM
Outline: as §1

JEG-3 = assay: as above; conditions: Gynecologic cancer cell panel viability, ATPlite luminescence, 48 h; series mostly up to 57.5 µM
Outline: as §1

COc1ccc(CC(NC(C)=O)C(=O)O)cc1 (stereo not drawn)
inactive: outcome (HACAT) | Potency (C33A) | Potency (CAOV3) | outcome (CASKI) | Potency (Es-2) | Potency (HeLa) | Potency (Hek293T) | Potency (JEG-3)

CC1CC(=O)[C@]2(O)C(C(=O)OCCc3ccc(O)c(O)c3)=CO[C@@H](O[C@@H]3O[C@H](CO)[C@@H](O)[C@H](O)[C@H]3O)[C@H]12 (stereo partly drawn)
inactive: outcome (HACAT) inactive [at 17.4 µM] | Potency (C33A) | Potency (CAOV3) | outcome (CASKI) | Potency (Es-2) | Potency (HeLa) | Potency (Hek293T) | Potency (JEG-3)

COc1c2c(c(C)c3c1C(=O)OC3)OC1(C)CC(O)C34OC(OC)(CC(O)C3(C)C1C2)OC4(C)C (stereo not drawn)
inactive: outcome (HACAT) inactive [at 17.4 µM] | Potency (C33A) | Potency (CAOV3) | outcome (CASKI) | Potency (Es-2) | Potency (HeLa) | Potency (Hek293T) | Potency (JEG-3)

CC(C)(O)C(O)C(=O)OCc1ccc(O[C@@H]2O[C@H](CO)[C@@H](O)[C@H](O)[C@H]2O)cc1 (stereo partly drawn)
inactive: outcome (HACAT) inactive [at 17.4 µM] | Potency (C33A) | Potency (CAOV3) | outcome (CASKI) | Potency (Es-2) | Potency (HeLa) | Potency (Hek293T) | Potency (JEG-3)

C=C1CCC2(C(=O)OC3OC(CO)C(O)C(O)C3O)CCC3(C)C(=CCC4C5(C)CCC(OC6OC(CO)C(OC7OC(C)C(O)C(O)C7O)C(OC7OCC(O)C(O)C7O)C6O)C(C)(C)C5CCC43C)C2C1 (stereo not drawn)
inactive: outcome (HACAT) inactive [at 9.27 µM] | activity change, negative = cytotoxicity (C33A) 5.83% [at 11.6 µM] | activity change, negative = cytotoxicity (CAOV3) 1.68% [at 11.6 µM] | activity change, negative = cytotoxicity (CASKI) -6.54% [at 11.6 µM] | activity change, negative = cytotoxicity (Es-2) -3.02% [at 11.6 µM] | activity change, negative = cytotoxicity (HeLa) 11.1% [at 11.6 µM] | activity change, negative = cytotoxicity (Hek293T) 6.11% [at 11.6 µM] | activity change, negative = cytotoxicity (JEG-3) 12.2% [at 11.6 µM]

CN(C)c1ccc(C2O[C@@H](c3ccccc3)C[C@H](c3ccccc3)O2)cc1 (stereo partly drawn)
inactive: outcome (HACAT) | Potency (C33A) | Potency (CAOV3) | outcome (CASKI) | Potency (Es-2) | Potency (HeLa) | Potency (Hek293T) | Potency (JEG-3)

CC1(C)CCC[C@@]2(C)[C@H]1[C@H](O)C=C(CO)[C@]2(O)CO
inactive: outcome (HACAT) | Potency (C33A) | Potency (CAOV3) | outcome (CASKI) | Potency (Es-2) | Potency (HeLa) | Potency (Hek293T) | Potency (JEG-3)

COc1cccc2c1c(O)c(C(=O)N(C)c1ccc(C(F)(F)F)cc1)c(=O)n2C
inactive: outcome (HACAT) | Potency (C33A) | Potency (CAOV3) | outcome (CASKI) | Potency (Es-2) | Potency (HeLa) | Potency (Hek293T) | Potency (JEG-3)

CC(O)CCc1ccc(O[C@@H]2O[C@H](CO)[C@@H](O)[C@H](O)[C@H]2O)cc1 (stereo partly drawn)
inactive: outcome (HACAT) | Potency (C33A) | Potency (CAOV3) | outcome (CASKI) | Potency (Es-2) | Potency (HeLa) | Potency (Hek293T) | Potency (JEG-3)

C=C1C[C@]23C[C@H]1CC[C@H]2[C@]1(C)CC[C@H](O)[C@@](C)(C(=O)O)[C@H]1[C@@H]3C(=O)O
inactive: outcome (HACAT) | Potency (C33A) | Potency (CAOV3) | outcome (CASKI) | Potency (Es-2) | Potency (HeLa) | Potency (Hek293T) | Potency (JEG-3)

C=C1C2(C)CC3C4(C)OC(C5OC56C4=CC(=O)OC6(C)C)C3(C)C13C(=O)OC(C)C3(O)C2=O (stereo not drawn)
inactive: outcome (HACAT) inactive [at 17.4 µM] | Potency (C33A) | Potency (CAOV3) | outcome (CASKI) | Potency (Es-2) | Potency (HeLa) | Potency (Hek293T) | Potency (JEG-3)

Oc1ccc2c(-c3c(-c4ccccn4)nn4c3CCC4)ccnc2c1
inactive: outcome (HACAT) | Potency (C33A) | Potency (CAOV3) | outcome (CASKI) | Potency (Es-2) | Potency (HeLa) | Potency (Hek293T) | Potency (JEG-3)

C=CC(C)(CC/C=C(\C)C(=O)OC[C@H]1O[C@@H](OC(C)(C=C)CC/C=C(\C)C(=O)O[C@H]2[C@H](O)[C@@H](O)[C@H](OC(C)(C=C)CC/C=C(\C)C(=O)O)O[C@@H]2CO)[C@H](O)[C@@H](O)[C@@H]1O)O[C@@H]1O[C@H](CO)[C@@H](O)[C@H](O)[C@H]1O (stereo partly drawn)
inactive: outcome (HACAT) inactive [at 9.27 µM] | activity change, negative = cytotoxicity (C33A) -1.99% [at 11.6 µM] | activity change, negative = cytotoxicity (CAOV3) -17.5% [at 11.6 µM] | activity change, negative = cytotoxicity (CASKI) -16.7% [at 11.6 µM] | activity change, negative = cytotoxicity (Es-2) -6.19% [at 11.6 µM] | activity change, negative = cytotoxicity (HeLa) 2.2% [at 11.6 µM] | activity change, negative = cytotoxicity (Hek293T) -1.07% [at 11.6 µM] | activity change, negative = cytotoxicity (JEG-3) -1.18% [at 11.6 µM]

COc1c2c(c(C)c3c1C(=O)OC3)OC1(C)CC(O)C34OC(O)(CCC3(C)C1C2)OC4(C)C (stereo not drawn)
inactive: outcome (HACAT) inactive [at 17.4 µM] | Potency (C33A) | Potency (CAOV3) | outcome (CASKI) | Potency (Es-2) | Potency (HeLa) | Potency (Hek293T) | Potency (JEG-3)

C[C@H]1[C@H](C)CC[C@]2(C(=O)OC3OC(CO)C(O)C(O)C3O)CC[C@]3(C(=O)O)C(=CCC4[C@@]5(C)CC[C@H](O[C@@H]6O[C@@H](C)[C@H](OC7OC(CO)C(O)C(O)C7O)[C@@H](O)[C@H]6O)C(C)(C)C5CC[C@]43C)[C@H]12 (stereo partly drawn)
inactive: outcome (HACAT) inactive [at 9.27 µM] | activity change, negative = cytotoxicity (C33A) -28.6% [at 11.6 µM] | activity change, negative = cytotoxicity (CAOV3) 3.53% [at 11.6 µM] | activity change, negative = cytotoxicity (CASKI) 6.49% [at 11.6 µM] | activity change, negative = cytotoxicity (Es-2) 4.54% [at 11.6 µM] | activity change, negative = cytotoxicity (HeLa) -0.904% [at 11.6 µM] | activity change, negative = cytotoxicity (Hek293T) 6.98% [at 11.6 µM] | activity change, negative = cytotoxicity (JEG-3) 7.38% [at 11.6 µM]

CCC(=O)N1CCc2cc(OC)c(O)cc2C1
inactive: outcome (HACAT) | Potency (C33A) | Potency (CAOV3) | outcome (CASKI) | Potency (Es-2) | Potency (HeLa) | Potency (Hek293T) | Potency (JEG-3)
